In PubChem BioAssay (NCI) one finds growth data, which are given here for 14 compounds.

Holding throughout (assay): NCI-60 one-dose screen, 48 h (100 = growth as untreated, 0 = no growth, -100 = all killed)
Common to all, as to settings: 10 µM unless noted

Test [1] deals with SR leukemia.
The test system of test [2] is RPMI-8226 leukemia.
Test [3] concerns OVCAR-8 ovarian.
The subject of test [4] is OVCAR-5 ovarian.
In test [5] the test system is OVCAR-4 ovarian.
For test [6], the system named is SK-OV-3 ovarian.
Test [7] relates to IGROV1 ovarian.
For test [8], the system named is OVCAR-3 ovarian.
Test [9] has as its system HS 578T breast.
The test system of test [10] is NCI/ADR-RES ovarian.

This is part of a sample that, as a whole, favours compounds with a hit. Of some 83,000 tested, about 20% had one in any assay.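 Single-concentration screen, 48 h exposure, 96-well plates. Endpoint: percent growth. Below 10 = active.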 Unmarked numbers belong to inactive results. The source made the active and inactive calls.

For `CC[C@H](C)[C@@H]1NC(=O)[C@H]([C@@H](C)O)NC(=O)C(Cc2ccccc2)NC(=O)[C@@H]2CCCN2C(=O)C(C(C)C)NC(=O)C(Cc2ccccc2)NC(=O)CNC(=O)[C@@H]2CCCN2C1=O` (stereo not given in full), the growth in test [1] is 20.1%; in test [2], 7.56% (active); in [3], 68.3%; in test [4] it was 89.9%; in test [5] it was 60%; in test [6], 78.4%. In addition, the growth in test [7] was 63.6%; in test [8], 57.6%; in test [9], 59.2%; in test [10] it was 64.5%.

As for `Cc1cc(Nc2nc(C(=O)Nc3ccccc3)nc3ccccc23)n[nH]1`, the growth in test [1] is 33%; in [2], 59.6%; in test [3] it was 75.6%; in test [4], 82.2%; in test [5], 44.6%; in test [6], 39.3%. The growth in [7] was 39.6%; in test [8], 78.1%; in test [9], 73.2%; in test [10], 44.2%.

Turning to `CN=S(=O)(NC(=O)c1ccc(Cl)cc1Cl)c1ccc(Br)s1` (stereo not given), the growth was 94.3% in test [1]; 98% in [2]; 97.6% in test [3]; 95.3% in test [4]; 103% in test [5]; 111% in test [6]. The growth was 101% in test [7], 109% in [8], 97.8% in test [9] and 99.3% in test [10].

For `Nc1nc(N)c2nc(CNc3ccc(C(=O)CC(CCC(=O)O)C(=O)O)cc3)cnc2n1` (stereo not given), the growth in test [1] was 28.6%; in [2], 58.3%; in test [3] it was 14.8%; in [4], 53.1%; in test [5], 79.9%; in test [6] it was 52%. The growth in [7] was -58.5% (active); in test [8] it was 49.8%; in test [9], 82.4%; in test [10], 25.6%.

Take `CCSc1nnc(NC(=O)COc2ccc(Cl)cc2C)s1`: the growth in test [1] is 43.4%; in test [2], 94.6%; in [3] it was 100%; in test [4] it was 96.2%; in test [5] it was 107%; in [6] it was 93.5%. For the same compound, the growth in test [7] is -17.9% (active); in [8], 94.8%; in test [9], 101%; in test [10], 106%.

For `CCCCCCc1nc2c(c(C)nn2-c2ccccc2)c2c1CCCCC2`, the growth was 97.7% in test [1]; 105% in test [2]; 107% in test [3]; 114% in [4]; 115% in test [5]; 95% in test [6]. Moreover, the growth is 109% in test [7], 107% in test [8], 106% in test [9] and 110% in test [10].

Regarding `O=C(O)C(=Cc1c2ccccc2cc2ccccc12)C(=O)O`, the growth is 102% in test [1]; 103% in test [2]; 104% in [3]; 112% in test [4]; 117% in test [5]; 107% in [6]. Besides, the growth in [7] was 111%; in [8], 118%; in test [9] it was 106%; in [10], 98.3%.

On to `CC(C)(C)OC(=O)N1C/C(=C\c2cccs2)C(=O)/C(=C/c2cccs2)C1`, for which the growth is 55.5% in test [1]; 55.4% in test [2]; 87.8% in test [3]; 109% in test [4]; 82.2% in test [5]; 90.1% in test [6]. Further, the growth in test [7] was 83%; in [8] it was 104%; in [9], 93.3%; in test [10] it was 96.3%.

For `O=C(O)c1ccc(-n2cc(CNc3ccc(C(F)(F)F)cc3)c(-c3ccccc3)n2)cc1`, the growth in test [1] is 84.1%; in test [2], 76.6%; in test [3], 79.8%; in test [4], 119%; in [5], 95.4%; in test [6], 103%. The growth in test [7] is 111%; in test [8] it was 96.1%; in test [9], 93.7%; in test [10], 101%.

Regarding `O=[N+]([O-])c1ccc(S(=O)(=O)N2CCN(c3ccnc4cc(Cl)ccc34)CC2)c([N+](=O)[O-])c1`, the growth was 3.12% (active) in [1]; 25.7% in test [2]; 97.1% in [3]; 106% in test [4]; 95.3% in test [5]; 105% in test [6]. Moreover, the growth in [7] is 99.5%; in [8], 93%; in [9], 89.1%; in [10], 95.5%.

`CNC(=O)c1cc(Oc2ccc3c(c2)sc2nc(-c4ccc(Cl)cc4)cn23)ccn1`: the growth in test [1] was 82.9%; in test [2], 92.4%; in test [3], 73%; in test [4], 113%; in [5], 55.2%; in test [6], 66.2%. Moreover, the growth in [7] was 87.6%; in test [8], 82.7%; in test [9], 70.5%; in [10], 84.7%.

For the compound `CCOC(=O)C1=C(CSC(=S)N(C2CCCCC2)C2CCCCC2)N(C)C(=O)NC1c1ccccc1` (stereo not given), the growth was 29.9% in test [1]; 35.8% in test [2]; 49.2% in [3]; 92% in [4]; 45% in test [5]; 71.4% in test [6]. Also, the growth in [7] is 56.3%; in test [8], 56.1%; in test [9] it was 80.7%; in test [10] it was 64%.

For `O=C(Nc1ccc(I)cc1)c1cccc([N+](=O)[O-])c1O`, the growth was 31.6% in test [1]; 6.95% (active) in [2]; 17.1% in test [3]; 43.4% in test [4]; 19.1% in test [5]; -2.55% (active) in [6]. Also, the growth in test [7] was 30.4%; in test [8], 7.89% (active); in test [9], 42.6%; in test [10], 9.57% (active).

With `Clc1ccc(-c2nc(-c3ccco3)cn3ccnc23)cc1`, the growth was 63.4% in [1]; 52.9% in test [2]; 49.8% in [3]; 87.9% in [4]; 41.3% in [5]; -14.7% (active) in test [6]. Moreover, the growth in test [7] was 40.7%; in test [8] it was 50.7%; in [9], 74%; in test [10], 70.1%.
